High-throughput results: PubChem BioAssay, several laboratories
Hits are enriched below; roughly 3.8% of the tested compounds scored in any of these assays.
Shn3 3UTR inh: inhibitors of Schnurri-3 3'UTR reporter in osteoblasts; Clone20 osteoblast Shn3 3'UTR firefly luciferase, 24 h; inhibition, % at 12.5 µM; 0.52% of 360,000 active; AID 588674;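 active = mean inhibition of at least 75% with every replicate also reaching 75%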;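 note: 0% = median of neutral control wells and 100% = pilot-screen positive control compound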
Gli-Sufu antag: Gli-Sufu pathway antagonism. 0.74% of 340,000 active. Sufu-KO-LIGHT fibroblasts, Gli luciferase reporter luminescence. AID 588413. inhibition, % at 5 µM;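 active = inhibition above about 55%, limit read from the data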;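 note: 0% = DMSO-treated cells and 100% = wells with medium but no cells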
Mdm2 MdmX PPI: inhibitors of human Mdm2/MdmX interaction; O15151+Q00987; SaOS-2 split-luciferase Mdm2/MdmX complementation, luminescence; inhibition, % at 8 µM; 3% of 330,000 active;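 active = inhibition of at least 50% at 8 µM in the primary screen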
697 NFkB inh: lowers PMA/ionomycin-induced NF-kB signal in 697 B cells; 697 B-cell NF-kB luciferase reporter, 16 h; 0.33% of 330,000 active; AID 435022; inhibition, % at 4 µM; in the data active = inhibition above about 35%
Jurkat NFkB inh: lowers PMA/ionomycin-induced NF-kB signal in Jurkat cells | inhibition, % at 4 µM | PMA/ionomycin-induced NF-kB luciferase reporter, luminescence | 0.53% of 330,000 active; in the data active = inhibition above about 50%
Gli-Sufu confirm: Gli-SUFU antagonism confirmation, single concentration; shares compounds with Gli-Sufu antag; Sufu-KO-LIGHT cells, Gli luciferase reporter, luminescence; inhibition, % at 5 µM; 40% of 2,500 active;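 active = mean inhibition at 5 µM reaching about 45%, limit read from the data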;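 note: plate controls were DMSO-treated cells for no effect and wells lacking cells for full effect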
Gli cytotox: cytotoxicity counter-screen for Gli-SUFU antagonists; 32% of 2,500 active; cytotoxicity, % at 5 µM; AID 651994; shares compounds with Gli-Sufu antag; Sufu-KO-LIGHT cells cytotoxicity, ATP luminescence;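 active = mean cytotoxicity at 5 µM above about 25%, limit read from the data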;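 note: cells exposed to compound overnight for roughly 16 to 18 hours; plate controls were DMSO wells with cells for no effect and medium without cells for full effect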
Wnt3a counter: Wnt3a reporter inhibition counter-screen | shares compounds with Gli-Sufu antag | Wnt-LIGHT cells, Wnt3a-driven luciferase reporter, luminescence | inhibition, % at 6.25 µM | 20% of 2,500 active | AID 651995;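 active = mean inhibition above about 25%, limit read from the data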
Numbers without * were called inactive; nt = no result shown.

SMILES	Shn3 3UTR inh	Gli-Sufu antag	Mdm2 MdmX PPI	697 NFkB inh	Jurkat NFkB inh	Gli-Sufu confirm	Gli cytotox	Wnt3a counter
Cc1nc2n(n1)C(O)c1cc([N+](=O)[O-])ccc1S2 (stereo not given)	nt	nt	-3.8	11.8	9.8	nt	nt	nt
CC(=O)c1ccc(NC(=O)CSc2nc3[nH]c(=O)cc(O)c3s2)cc1	7.7	-0.3	nt	nt	nt	nt	nt	nt
CCOc1ccc(CNC(=O)C2CCN(c3nn4c(=O)cc(C)nc4s3)CC2)cc1	-32.0	-39.4	-4.3	13.1	5.5	nt	nt	nt
CC(=O)c1ccccc1NC(=O)c1cc(S(=O)(=O)N2CCOCC2)ccc1N1CCCC1	14.8	-1.4	-3.0	5.5	-0.3	nt	nt	nt
COC(=O)[C@@H](c1ccccc1)N(C)S(=O)(=O)c1cccc(S(=O)(=O)N(C)[C@@H](C(=O)OC)c2ccccc2)c1	73.6	57.4*	7.9	-15.7	28.2	33.3	32.5*	21.6
Cc1cccc(NC(=O)c2c(O)c3ccccc3n(C)c2=O)c1	-87.0	-30.0	-77.9	-117.4	-120.9	nt	nt	nt
CC(OC(=O)c1ccc(Cl)nc1)C(=O)NC1CCCC1 (stereo not given)	2.6	-1.5	-10.5	7.2	-0.9	nt	nt	nt
CCCc1nnc(NC(=O)CCC(=O)N2CCN(c3ccccc3)CC2)s1	2.0	nt	16.8	-15.4	-6.0	nt	nt	nt
CC(=O)NC12CC3CC(C1)CC(C(=O)Nc1ccc(C)c(S(=O)(=O)N4CCCCCC4)c1)(C3)C2	21.7	12.7	nt	nt	nt	nt	nt	nt
CCC1=C(OC(=O)N(CC)CC)N2C(=O)OC(=NCCc3c[nH]c4ccccc34)[C@]2(Cc2ccccc2)[C@H]2C1=CC[C@H]1C(=O)NC(=O)[C@H]12	30.2	8.2	-6.2	-12.6	13.2	nt	nt	nt
COC(=O)c1ccc(COc2ccccc2/C=C(\C#N)C(=O)Nc2ccccc2C)cc1	-1.8	5.0	45.5	-7.4	-6.0	nt	nt	nt
COc1ccc(-c2cc(NC=O)c3ncc(-c4cnn(C)c4)n3c2)cc1	8.3	nt	nt	nt	nt	nt	nt	nt
Cc1ccc2nc(-c3ccc(NC(=S)NC(=O)C(C)C)cc3)sc2c1	-56.0	nt	-74.5	-223.9	-103.4	nt	nt	nt
Cc1cccc(NC(=O)CSc2nc(=O)n(CCCN3CCOCC3)c3c2CCCC3)c1C	4.6	nt	nt	nt	nt	nt	nt	nt
Cc1ccccc1C(=O)O/N=C(\N)c1cccc([N+](=O)[O-])c1	-64.9	-3.1	26.4	-78.1	-92.8	nt	nt	nt
CCOC(=O)c1c(NC(=O)COc2cccc3c2CCN(C)C3=O)sc2c1CCC2	84.8	58.2*	44.8	-39.1	9.9	42.8	7.8	15.1
CC(C)=CCC/C(C)=C/CNC(=O)C[C@H]1C[C@H](C(=O)N2CCCCC2)[C@@]2(C)c3[nH]c4cc(CCC(=O)N(C)C)ccc4c3CCN2C1=O	75.7	52.5	38.8	-19.8	nt	56.3*	32.0*	-18.5
Cc1noc(C)c1S(=O)(=O)N(C)C[C@H]1Oc2ccc(NC(=O)NC(C)C)cc2C(=O)N([C@H](C)CO)C[C@@H]1C	-9.3	-11.2	4.6	-12.7	-7.6	nt	nt	nt
O=S(=O)(NCCc1ccccc1)c1ccc(-n2cnnn2)cc1	14.5	53.6	20.9	12.7	28.9	16.6	1.3	-4.4
Cc1c(NC(=O)CN2C(=O)NC(C)(c3ccccc3)C2=O)c(=O)n(-c2ccccc2)n1C (stereo not given)	-2.5	-5.4	19.4	14.0	-0.1	nt	nt	nt
Cc1c(NC(=S)NC(NC(=O)C(C)(C)C)C(Cl)(Cl)Cl)c(=O)n(-c2ccccc2)n1C (stereo not given)	-15.8	51.4	-21.9	1.6	-8.8	24.5	1.4	6.0
CC(C)c1ccc(NC(=O)CCS(=O)(=O)c2cccc3nonc23)cc1	-2.9	-16.7	3.5	-2.6	7.1	nt	nt	nt
Cc1ccc(-n2c(-c3ccc(Cl)cc3)c[n+]3c2CCC3)cc1	65.8	76.2*	30.4	18.1	21.4	77.2*	37.4*	7.2
Cc1ccc(-n2c(C)cc(/C=C3\SC(=O)NC3=O)c2C)cc1	-56.9	-85.7	-192.5	-183.4	-84.3	nt	nt	nt
O=C(CSc1nc2sc3c(c2c(=O)n1-c1ccccc1)CCCC3)NCc1ccco1	22.5	64.0*	27.6	-6.3	-1.7	27.8	3.9	-8.1
COc1ccc(NC(=O)C2CCN(S(=O)(=O)c3ccc(N4CCCC4=O)cc3)CC2)cc1OC	14.2	50.4	12.0	13.1	5.9	16.0	18.7	-47.4
COc1ccc(S(=O)(=O)Cc2ccc(C(=O)NCC(OC)OC)o2)cc1	-18.1	53.6	-22.1	-9.2	-8.3	20.5	10.9	0.6
Cc1c(Cl)cccc1NC(=O)CCN1CCC(C(N)=O)CC1	-17.2	57.2*	-1.6	14.9	2.7	21.4	2.6	18.6
